Measured values reported in PubChem BioAssay.
Records with an inconclusive call do not appear. Calls of active or inactive are those of the source.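 Rule for the calls, unless noted: active = normalized viability below 100% at a tested concentration; inactive = the rest.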

Legend:
[1] = growth inhibition of DIPG glioma cells, dose response, cell-based, SU-DIPG-XVII, MIPE5.0, CellTiter-Glo, qHTS (AID 1347060; cut-off not given, nearly all actives have AC50 up to about 26 µM;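 for AC50: cells exposed to compound for 48 hours before viability readout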); settings: SU-DIPG-XVII viability, CellTiter-Glo ATP luminescence
[2] = growth inhibition of DIPG glioma cells, dose response, cell-based, JHH-DIPG-1, MIPE4.0, CellTiter-Glo, qHTS (AID 1347062; cut-off not given, nearly all actives have AC50 up to about 27 µM;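 for AC50: cells exposed to compound for two days before readout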); settings: JHH-DIPG-1 viability, CellTiter-Glo ATP luminescence
[3] = growth inhibition of DIPG glioma cells, dose response, cell-based, SU-DIPG-IV, MIPE4.0, CellTiter-Glo, qHTS (AID 1347063; cut-off not given, nearly all actives have AC50 up to about 30 µM;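 note: compound exposure lasted 48 hours before the viability readout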); settings: SU-DIPG-IV viability, CellTiter-Glo ATP luminescence
[4] = growth inhibition of DIPG glioma cells, dose response, cell-based, SU-DIPG-XIII, MIPE5.0, CellTiter-Glo, qHTS (AID 1347064; cut-off not given, nearly all actives have AC50 up to about 23 µM;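 for AC50: cells exposed to compound for 48 hours before the viability read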); settings: SU-DIPG-XIII viability, CellTiter-Glo ATP luminescence
[5] = viability loss in pontine glioma line – cell-based, SU-DIPG-XXV, MIPE5.0, CellTiter-Glo, qHTS, dose response (AID 1347065; cut-off not given, nearly all actives have AC50 up to about 26 µM;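 note: cells exposed to compound for 48 hours before ATP readout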); settings: CellTiter-Glo ATP luminescence
[6] = JHH-DIPG-1 glioma cell viability, MIPE5.0 library, CellTiter-Glo luminescence, qHTS (AID 1347067; cut-off not given, nearly all actives have AC50 up to about 26 µM;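 note: cells exposed to compound for 48 hours before readout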); settings: JHH-DIPG-1 glioma viability, CellTiter-Glo ATP luminescence
[7] = SU-DIPG-XXV glioma cell viability, MIPE5.0 library, qHTS (AID 1347068; cut-off not given, nearly all actives have IC50 up to about 30 µM;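 for IC50: cells exposed to compound for 48 hours before viability readout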)
[8] = sensitizers of A549 cells to miR-34 induction, primary screen, imaging, A549 dox-inducible miR-34, nuclei and caspase counts (AID 1347080;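 active = compounds whose cell count with miR-34 switched on is under 0.7 times the count with it off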); settings: A549 miR-34 inducible, Hoechst nuclei count, 48 h
[9] = survival rescue of mitochondrial mutant cells in low glucose, primary screen, MELAS cybrids, Rieske KO mouse fibroblasts, CellTiter-Glo (AID 1508586;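 active = mean z-score across replicates of 1.96 or higher in either the MELAS or the Rieske mutant cell line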;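 note: z relative to plate mean and SD of compound and empty wells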)
[10] = SU-DIPG-VI glioma cell viability, MIPE4.0 library, CellTiter-Glo luminescence, qHTS (AID 1347066; cut-off not given, nearly all actives have AC50 up to about 30 µM;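 note: cells exposed to compound for 48 hours before readout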); settings: CellTiter-Glo ATP luminescence
[11] = modifiers of HSF1 nuclear foci, imaging, Selleck Cancer Library (AID 1347162; in the data active = plate-normalised HSF1 focus index below about 0.46); settings: human cells, at 10 µM; SSMD: measured here: HSF1 foci SSMD mean; cell count: measured here: cell number; plate-normalised HSF1 focus index: stronger effect = lower value
[12] = ovarian cancer cell viability with rucaparib, profiling panel, oncology-focused library, rucaparib conditional (AID 1508598); settings: patient-derived ovarian cancer cells, CellTiter-Glo viability, 144 h, stronger effect = lower value
[13] = stronger effect = lower value, cell number ratio, induced over uninduced
[14] = measured here: relative caspase fold change +Dox/-Dox
[15] = measured here: total cells with miR-34 induction, stronger effect = lower value
[16] = measured here: total cells without miR-34 induction
[17] = MELAS cybrid survival, CellTiter-Glo 48 h, stronger effect = higher value
[18] = Rieske KO mouse fibroblast survival, CellTiter-Glo 72 h

Nc1nc(N)c2nc(-c3cccc(O)c3)c(-c3cccc(O)c3)nc2n1
7850: cell count [8, 16]
active: AC50 [2] 14.8 µM | AC50 [3] 6.62 µM
7630: cell count [8, 15]
0.936: z-score [9, 18]
inactive: outcome [1] | outcome [4] | outcome [5] | outcome [6] | outcome [7] | fold change [8, 13] 0.972 | z-score [9, 17] -0.482
0.762: fold change [8, 14]

Cc1c(CCOc2ccc(C(=O)O)cc2)c2cc(Cl)ccc2n1C(c1ccccc1)c1ccccc1
2.36: SSMD [11]
inactive: outcome [1] | outcome [2] | outcome [3] | outcome [4] | outcome [5] | outcome [10] | outcome [6] | outcome [7] | plate-normalised HSF1 focus index [11] 1.14
6680: cell count [11]

Oc1ccc(-c2ccc(-c3cc(Nc4cccc(CNC5CC5)c4)n[nH]3)cc2)c(O)c1
active: AC50 [1] 6.61 µM | AC50 [2] 1.66 µM | AC50 [3] 4.69 µM | AC50 [4] 13.2 µM | AC50 [5] 7.42 µM | AC50 [10] 16.6 µM | IC50 [7] 26.3 µM

NC1(c2ccc(-c3nc4ccn5c(=O)[nH]nc5c4cc3-c3ccccc3)cc2)CCC1
active: AC50 [1] 16.6 µM | AC50 [2] 23.5 µM | AC50 [3] 14.8 µM | AC50 [4] 6.61 µM | AC50 [5] 1.86 µM | AC50 [6] 6.61 µM | IC50 [7] 18.6 µM | viability ([12]; at 0.0781 µM, OCI-P5x cells, with rucaparib 20 µM, 100% = cells with rucaparib alone) 98.1% | viability ([12]; at 0.0781 µM, OCI-P5x cells, without rucaparib) 98.2% | viability ([12]; at 0.313 µM, OCI-P5x cells, with rucaparib 20 µM, 100% = cells with rucaparib alone) 90.4% | viability ([12]; at 1.25 µM, OCI-P5x cells, with rucaparib 20 µM, 100% = cells with rucaparib alone) 88.6%
1.72: fold change [8, 14]
-0.0056: z-score [9, 18]
4130: cell count [8, 15]
6650: cell count [11]
inactive: fold change [8, 13] 0.999 | plate-normalised HSF1 focus index [11] 1.19 | z-score [9, 17] -0.154 | viability ([12]; at 0.000305 µM, OCI-C5x cells, with rucaparib 10 µM, 100% = cells with rucaparib alone) 119% | viability ([12]; at 0.000305 µM, OCI-C5x cells, without rucaparib) 118% | viability ([12]; at 0.000305 µM, OCI-P5x cells, with rucaparib 20 µM, 100% = cells with rucaparib alone) 117% | viability ([12]; at 0.000305 µM, OCI-P5x cells, without rucaparib) 108% | viability ([12]; at 0.00122 µM, OCI-C5x cells, with rucaparib 10 µM, 100% = cells with rucaparib alone) 119% | viability ([12]; at 0.00122 µM, OCI-C5x cells, without rucaparib) 126% | viability ([12]; at 0.00122 µM, OCI-P5x cells, with rucaparib 20 µM, 100% = cells with rucaparib alone) 102% | viability ([12]; at 0.00122 µM, OCI-P5x cells, without rucaparib) 112% | viability ([12]; at 0.00488 µM, OCI-C5x cells, with rucaparib 10 µM, 100% = cells with rucaparib alone) 111% | viability ([12]; at 0.00488 µM, OCI-C5x cells, without rucaparib) 129% | viability ([12]; at 0.00488 µM, OCI-P5x cells, with rucaparib 20 µM, 100% = cells with rucaparib alone) 103% | viability ([12]; at 0.00488 µM, OCI-P5x cells, without rucaparib) 106% | viability ([12]; at 0.0195 µM, OCI-C5x cells, with rucaparib 10 µM, 100% = cells with rucaparib alone) 110% | viability ([12]; at 0.0195 µM, OCI-C5x cells, without rucaparib) 119% | viability ([12]; at 0.0195 µM, OCI-P5x cells, with rucaparib 20 µM, 100% = cells with rucaparib alone) 100% | viability ([12]; at 0.0195 µM, OCI-P5x cells, without rucaparib) 104% | viability ([12]; at 0.0781 µM, OCI-C5x cells, with rucaparib 10 µM, 100% = cells with rucaparib alone) 119% | viability ([12]; at 0.0781 µM, OCI-C5x cells, without rucaparib) 133% | viability ([12]; at 0.313 µM, OCI-C5x cells, with rucaparib 10 µM, 100% = cells with rucaparib alone) 131% | viability ([12]; at 0.313 µM, OCI-C5x cells, without rucaparib) 141% | viability ([12]; at 0.313 µM, OCI-P5x cells, without rucaparib) 110% | viability ([12]; at 1.25 µM, OCI-C5x cells, with rucaparib 10 µM, 100% = cells with rucaparib alone) 107% | viability ([12]; at 1.25 µM, OCI-C5x cells, without rucaparib) 150% | viability ([12]; at 1.25 µM, OCI-P5x cells, without rucaparib) 103% | viability ([12]; at 5 µM, OCI-C5x cells, with rucaparib 10 µM, 100% = cells with rucaparib alone) 134% | viability ([12]; at 5 µM, OCI-C5x cells, without rucaparib) 144% | viability ([12]; at 5 µM, OCI-P5x cells, with rucaparib 20 µM, 100% = cells with rucaparib alone) 104% | viability ([12]; at 5 µM, OCI-P5x cells, without rucaparib) 106%
3.02: SSMD [11]
4140: cell count [8, 16]
